The list is not random: actives were taken first. Their share in the collection is about 14%.
LmPK inh: inhibitors of Leishmania mexicana pyruvate kinase. Q27686. 290,000 compounds, 0.37% hits. Potency, µM (titrated, usually from 57.5 µM), for the others: at the highest dose activity change, negative = inhibition, hits mostly inhibitors. purified LmPK, Kinase-Glo ATP luminescence, 1 h; also: potency is read from the fitted curve at half-maximal effect; % is scaled to controls: 0 for no effect and ±100 for the full control effect
Target sequence (Q27686 whole entry, looked up): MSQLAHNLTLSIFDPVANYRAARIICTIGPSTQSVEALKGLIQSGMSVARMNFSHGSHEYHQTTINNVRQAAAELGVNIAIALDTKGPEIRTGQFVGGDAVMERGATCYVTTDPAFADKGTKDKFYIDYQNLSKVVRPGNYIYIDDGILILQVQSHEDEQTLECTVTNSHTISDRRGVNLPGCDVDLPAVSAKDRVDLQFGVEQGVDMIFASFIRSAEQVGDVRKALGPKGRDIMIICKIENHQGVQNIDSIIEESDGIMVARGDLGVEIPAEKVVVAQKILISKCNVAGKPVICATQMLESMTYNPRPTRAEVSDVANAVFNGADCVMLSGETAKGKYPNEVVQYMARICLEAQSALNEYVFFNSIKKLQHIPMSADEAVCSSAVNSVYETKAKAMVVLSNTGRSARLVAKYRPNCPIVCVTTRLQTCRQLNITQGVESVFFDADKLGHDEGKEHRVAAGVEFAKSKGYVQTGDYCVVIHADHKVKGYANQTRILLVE
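Pyruvate kinase activity monitored as ATP production (luciferase luminescence). Conditions: 0.1 nM enzyme, 0.5 mM PEP, 0.1 mM ADP, 1 h, RT; normalized against uninhibited and no-enzyme wells.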
FBPA Giardia inh: blocks Giardia fructose-bisphosphate aldolase activity; Potency, µM (titrated, usually from 59.6 µM), for inactives: at the top dose activity, negative = inhibition, most hits filed as inhibitors; A8B2U2; purified Giardia FBPA; AID 2451; 290,000 compounds, 0.71% hits; also: potency is read from the fitted curve at half-maximal effect; % is scaled to controls: 0 for no effect and ±100 for the full control effect; nearly all actives have a fitted effect of over 55% in size
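40 nM FBPA preincubated 10 min at RT with compound (up to 57.5 uM final), then substrate plus GAPDH/TPI/NAD/arsenate coupling and diaphorase/resazurin added. Fluorescence read after 20 min at RT, 525/598 nm.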
Shiga toxin inh: inhibitors of Shiga toxin in Vero cells | 290,000 compounds, 9.2% hits | Vero cells, Shiga toxin protein synthesis inhibition reporter | inhibition, % at 38.7 µM | AID 2315; in the data active = inhibition mostly above about 28%, no sharp cut-off; inactive = mostly below about 43%; also: 0% is about no effect
NS1 inh: inhibitors of influenza NS1 protein function; Potency, µM (highest dose often 46.1 µM), inactives show top-dose activity, positive = more growth; 270,000 compounds, 0.4% hits; AID 2326; calls by dose curve; also: potency is read from the fitted curve at half-maximal effect; actives are rising curves; nearly all actives have a fitted effect of over 50% in size
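A cell-based growth assay was used: compounds that relieve NS1-induced slow growth of budding yeast raise OD600. Assay medium was yeast nitrogen base with ammonium sulphate and -URA supplement, pH 6.0, with 2% galactose.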
CHX counter: counter-screen for Shiga toxin inhibitors: cycloheximide protein synthesis inhibition; AID 2314; max response, %; cell reporter, cycloheximide protein synthesis inhibition counterscreen; 300,000 compounds, 12% hits; in the data active = max response mostly above about 13%, no sharp cut-off; inactive = mostly below about 14%; also: read at 38.3 µM for the half of the compounds with a filed dose; 0% is about no effect
* = called active by the depositor; i = inactive; ? = inconclusive; . = no result given; ! = not confirmed by another sample; [ ] = dose if it differs, or a comment. Unless noted, calls follow the shape of the dose curve; as a rule, active = well fitted curve in the direction sought with a large enough effect; inconclusive = small, poorly fitted or top-dose-only effect, or another doubt; inactive = no such curve, though single readings can be large; an effect the other way counts as inactive or inconclusive.

SMILES	LmPK inh	FBPA Giardia inh	Shiga toxin inh	NS1 inh	CHX counter
CCOc1ccc(C(=O)Nc2cccc(C(=O)O)c2)cc1Cl	-13.3%	15.6%	58.8*	.	38.4*
CN1CCN(C2=C(Cl)C(=O)N(c3ccc(Cl)c(Cl)c3)C2=O)CC1	6.5%	4.9%	66.4	-84.2%	23.4*
C=CCN1c2ccccc2[C@]23C[C@@H](C(=O)OC)N(S(=O)(=O)c4ccc(C)cc4)C2=NC(C(=O)OC)=C(C(=O)OC)[C@H]13	-3.1%[11.5 µM]	0.0%[12.9 µM]	.	.	.
CC1CCN(C(=O)c2cc(-c3ccco3)on2)CC1	-19.9%	-0.1%	66.3*	-12.3%	27.4*
COc1ccc(/C(O)=C2/C(=O)C(=O)N(CCN(C)C)C2c2ccccn2)cc1OC (stereo unspecified)	-6.3%	?	-5.8	3.9%	5.7
CCOc1cc(C(=O)NC2=NCCS2)cc(OCC)c1OCC	2.7%	6.3%	25.5	.	22.3
Cc1ccc2c(c1)COc1c3ccc(C(=O)N4CCOCC4)cc3nn1-2	15.8µM*	5.6%	95.8*	-6.2%	54.7*
COC(=O)c1ccc(OC)c(Cn2c(=O)n(C)c(=O)c3ccccc32)c1	0.1%	-1.5%	.	20.0%	0.6
O=C(NC(=Nc1nc2ccccc2o1)NC(=O)c1ccccc1)c1ccccc1	-0.2%	-3.8%	14.9	-8.8%	-1.6
C=CCN(C(=O)Cn1nc(C)n2c(cc3cc(C)ccc32)c1=O)c1ccccc1	9.5%	1.6%	-3.5	-8.1%	0.6
CCc1cc2c(nc1CC)CCN(CC/C(C)=N/O[C@@H]1O[C@H](COC(C)=O)[C@H](OC(C)=O)[C@H](OC(C)=O)[C@H]1OC(C)=O)C2	.	-1.4%[12.9 µM]	.	.	.
CCOC(=O)CCNC(=O)Nc1ccc2nc(C)n(Cc3ccc(Cl)cc3)c(=O)c2c1	2.0%	8.0%	29.9	-26.0%	-1.0
CCOc1ccc(C(=O)NN2CCOCC2)cc1	9.9%	2.4%	8.9	-9.4%	-2.4
CC(/C=C/c1ccco1)=N/NC(=O)c1ccccc1Cl	0.1%	-12.2%	24.1	-2.0%	25.6*
COc1cc(O)c(C(=O)/C=C/c2ccccc2)c(OC)c1	-2.1%	8.1%	69.7*	-82.0%	34.1*
COc1cccc(C(c2c(NC(=O)c3ccccc3)sc(C)c2C)N2CCN(C)CC2)c1 (stereo unspecified)	-2.4%	15.2%	-6.7	5.4%	-4.6
Cc1ccc2nc(-c3cccc(N)c3)oc2c1	-4.8%	5.9%	7.4	-3.1%	10.2
CCOc1cccc(C=Nc2cc(C)cc(C)c2O)c1O	22.4µM*	?	21.7	-69.5%	8.7
C=CCNC(=O)Nc1ccc(F)c(Cl)c1	-1.4%	0.0%	19.0	-8.2%	2.7
COc1ccc(-c2cc3ccc(OCc4nn[nH]n4)cc3oc2=O)cc1OC	-4.1%	-29.5%	10.7	-3.2%	-1.3
O=C(c1cc2nc(-c3cccs3)cc(C(F)(F)F)n2n1)N1CCCc2ccccc21	-3.4%	-6.7%	26.1	-2.3%	19.6*
CCCn1c(SCC(=O)Nc2nc(C)c(C(=O)OC)s2)nnc1C(C)C	1.6%	-1.5%	15.3	-2.2%	-4.9
Cc1cc(/C(N)=N/OC(=O)c2cccc(Cl)c2)no1	-9.4%	0.3%	111.3*	-2.8%	58.9*
O=C(Cc1cccs1)NCc1ccccc1Br	3.7%	3.8%	62.8*	-5.6%	36.5*
Nc1[nH]ncc1S(=O)(=O)c1ccccc1	1.5%	-13.8%	15.5	8.1%	-5.0
SMILES	LmPK inh	FBPA Giardia inh	Shiga toxin inh	NS1 inh	CHX counter
C=CCc1c(C)nc2ccc(C(=O)OCC)cc2c1Cl	-14.1%	-3.4%	41.0*	0.3%	9.5
O=C(CN1C(=O)S/C(=C/C=C/c2ccccc2)C1=O)Nc1ccc(C(=O)O)cc1	16.0%	17.3%	37.2	.	10.5
Cc1csc(NC(=O)c2ccc(COc3ccccc3)o2)n1	-4.9%	-4.5%	89.6*	-33.4%	48.8*
NC(=S)N/N=C/c1ccc2ccccc2c1	2.8%	?	-7.5	12.4%	27.1*
O=C(N/N=C/c1c(F)cccc1Cl)c1cc(C2CC2)[nH]n1	-0.9%	-3.2%	76.6*	-7.2%	30.2*
Cc1cnc(NC(=O)Nc2ccc(Cl)cc2)s1	7.0%	2.2%	152.6*	.	56.6*
CSc1cccc(NC(=O)CCc2ccccc2)c1	-2.2%	-5.7%	50.1*	.	18.3*
O=C(Nc1ccc(-n2cc(Br)cn2)cc1)c1ccncc1	-0.6%	8.2%	10.5	4.0%	0.5
CCOc1ccc(-c2ccc(SCC(=O)Nc3nnc(CC)s3)nn2)cc1	-2.6%	4.6%	49.8	.	5.3
Cc1cc(C)n2ncc(/C(N)=N/OC(=O)Nc3ccc(Cl)cc3)c2n1	2.9%	?	48.0	-1.2%	20.2*
CCCc1cc(-c2n[nH]c(=S)n2CC)cs1	?	0.2%	5.8	.	-0.5
CCN(CC)CCC(=O)Nc1cccc2c1C(=O)c1ccccc1C2=O	-1.0%	-23.1%	6.2	-3.4%	1.8
NS(=O)(=O)c1ccc(NC(=O)Nc2cccc3ccccc23)cc1	-8.6%	.	-30.2	-6.2%	11.7
CCOC(=O)C1(Cc2cccc(Cl)c2)CCCN(C(=O)C2CC2)C1 (stereo unspecified)	7.8%	-2.2%	5.3	-10.2%	13.8*
O=C(N/N=C/c1ccoc1)c1ccccc1O	-11.2%	.	31.6	0.9%	29.0*
O=C(O)C(=O)/C(=C\c1ccc(Cl)cc1)c1ccc2ccccc2n1	1.4%	-8.6%	166.4*	.	30.1*
COC(=O)c1ccc2nc(NC(=O)CSCC(=O)OCC(=O)c3ccccc3)sc2c1	1.2%	-0.2%	33.5	-25.3%	36.5*
c1ccc(-c2noc(C34CC5CC(CC(C5)C3)C4)n2)cc1	3.9%	3.8%	19.1	-3.8%	13.7*
CCOC(=S)SCc1cn2cccc(C)c2n1	0.6%	?	4.7	.	23.9*
CC(=O)c1sc(NC(=O)c2cccs2)nc1C	?	4.5%	23.6	-35.5%	10.1
Cc1ccc(/C(O)=C2\C(=O)C(=O)N(C)C2c2ccccc2[N+](=O)[O-])cc1 (stereo unspecified)	8.6%	4.3%	.	-6.7%	36.9*
COC(=O)/C(C#N)=C/c1c[nH]c2ccccc12	1.1%	-3.9%	102.9*	.	37.3*
Nc1cc2sc(-c3ccc(C(=O)O)cc3)nc2cc1Cl	15.8µM*	-29.9%	30.8*	0.8%	25.7*
N#CCc1ccc(Oc2ncccn2)cc1	3.5%	-2.5%	3.4	8.2%	6.7
Cc1[nH]n(-c2ccccc2)c(=O)c1C=NC1CCCCC1	-4.8%	1.2%	48.9*	.	14.0*
SMILES	LmPK inh	FBPA Giardia inh	Shiga toxin inh	NS1 inh	CHX counter
O=C(c1ccc2c3n(nc2c1)-c1ccc(Cl)cc1CO3)N1CCCCC1	25.1µM*	-7.1%	69.6*	-75.9%	45.6*
CCCCC1=CC2=C(c3ccco3)C(=O)C(C)(OC(=O)c3cccs3)C(=O)C2=CO1 (stereo unspecified)	.	-4.2%	.	.	.
COc1cc(C=O)ccc1OCc1ccncc1	1.3%	-4.1%	-4.3	1.8%	-1.5
CC(=O)c1ccc(C#CC(C)(C)O)s1	-2.6%	7.2%	-0.5	9.7%	12.7
Cc1nc2cc(NC(=O)CCS(=O)(=O)c3ccccc3)ccc2s1	-9.7%	-1.8%	58.0*	-2.2%	37.2*
N#Cc1c(NC(=O)C2C3C=CC(C3)C2C(=O)O)sc2c1CCCCC2 (stereo unspecified)	0.6%	19.3%	33.2	-33.2%	15.7

High-throughput results deposited in PubChem BioAssay by National Center for Advancing Translational Sciences (NCATS).
